According to the supplement of paper PMC13380429:

System: Vero E6 infected with SARS-CoV-2
Experiment: inhibition of SARS-CoV-2 cytopathic effect; higher = more antiviral protection, active = above 15
Conditions: 48 h

Measured: inhibition of SARS-CoV-2 cytopathic effect

CC/C(=C(\c1ccccc1)c1ccc(OCCN(C)C)cc1)c1ccccc1 [tamoxifen]
inactive: 1 nM -0.39% | 8.33 nM 1.81% | 100 nM 0.36% | 833.33 nM 0.06% | 10000 nM 11.2%

N[C@H]1CC[C@H](N[C@@H]2C[C@H]2c2ccccc2)CC1
inactive: 1 nM -0.96% | 8.33 nM 2.24% | 100 nM 1.16% | 833.33 nM 1.11% | 10000 nM 1.79%

N#Cc1cc(NC(=O)C(=O)O)c(Cl)c(NC(=O)C(=O)O)c1 [lodoxamide]
inactive: 1 nM -2.56% | 8.33 nM 1.86% | 100 nM -0.16% | 833.33 nM -3.06% | 10000 nM -0.06%

C[C@@H](CN(C)C)CN1c2ccccc2Sc2ccccc21 (racemic) [alimemazine]
inactive: 1 nM -2.63% | 8.33 nM -3.15% | 100 nM -1.76% | 833.33 nM -0.79% | 10000 nM -0.47%

CC(C)(C(=O)O)c1ccc(C(=O)CCCN2CCC(OC(c3ccccc3)c3ccccc3)CC2)cc1 [carebastine]
inactive: 1 nM -2.83% | 8.33 nM -1.16% | 100 nM -0.91% | 833.33 nM -2.56% | 10000 nM -0.56%

CC(=O)O[C@H]1CC[C@@]2(C)C(=CC[C@@H]3[C@@H]2CC[C@]2(C)C(=O)CC[C@@H]32)C1 [prasterone-acetate]
inactive: 1 nM -0.78% | 8.33 nM 2.86% | 100 nM 3.18% | 833.33 nM 4.82% | 10000 nM -2.88%

Nc1nc(O)c2[nH]nnc2n1 [azaguanine-8]
inactive: 1 nM 1.2% | 8.33 nM 2% | 100 nM 1.6% | 833.33 nM 1.36% | 10000 nM 6.36%

O=c1[nH]c(=O)n([C@H]2C[C@H](O)[C@@H](CO)O2)cc1I [idoxuridine]
inactive: 1 nM 1.04% | 8.33 nM -1.19% | 100 nM 2.65% | 833.33 nM -0.31% | 10000 nM -2.33%

Nc1ncnc2c1ncn2C1CCCO1 (stereo not given)
inactive: 1 nM 2.17% | 8.33 nM 3.9% | 100 nM -1% | 833.33 nM 2.95% | 10000 nM -0.8%

CCn1c(-c2nonc2N)nc2cncc(CNC3CCNCC3)c21
inactive: 1 nM 0.63% | 8.33 nM -1.43% | 100 nM -0.75% | 833.33 nM -2.49% | 10000 nM -3.57%

OCCN1CCN(CC/C=C2/c3ccccc3Sc3ccc(Cl)cc32)CC1 [zuclopenthixol]
inactive: 1 nM -1.15% | 8.33 nM -3.42% | 100 nM -1.94% | 833.33 nM -3.61% | 10000 nM 8.42%

Clc1ccc(-c2nc3sccn3c2/C=N/OCc2ccc(Cl)c(Cl)c2)cc1
inactive: 1 nM -0.5% | 8.33 nM -0.99% | 100 nM -1.16% | 833.33 nM -0.11% | 10000 nM 0.21%

Cc1cccn2c(=O)c(-c3nnn[nH]3)cnc12 [pemirolast]
inactive: 1 nM -0.01% | 8.33 nM 0.57% | 100 nM 0.12% | 833.33 nM 3.15% | 10000 nM -1.12%

CC1(C)S[C@@H]2[C@H](NC(=O)C(C(=O)O)c3ccccc3)C(=O)N2[C@H]1C(=O)O (stereo not given in full) [carbenicillin]
inactive: 1 nM 2.76% | 8.33 nM 1.83% | 100 nM 0.55% | 833.33 nM 2.42% | 10000 nM 0.1%

CCn1c(=O)n(C2=C(CO)CN(CC3CCCCCCC3)CC2)c2ccccc21 [trap-101]
inactive: 1 nM -2.39% | 8.33 nM 1.16% | 100 nM 1.23% | 833.33 nM 1.48% | 10000 nM -3.08%

O=C1NC(=O)/C(=C/c2ccc(-c3ccc(F)cc3O)o2)S1
inactive: 1 nM -0.52% | 8.33 nM -0.98% | 100 nM -0.46% | 833.33 nM -1.39% | 10000 nM -0.94%

Cc1oc2nc3c(c(NC(=O)CN4CCCC4=O)c2c1C)CCCC3
inactive: 1 nM 0.92% | 8.33 nM -2.29% | 100 nM -0.3% | 833.33 nM -0.97% | 10000 nM 0.5%

c1cc(-c2sc(-c3ccncc3)c(-c3ccncc3)c2-c2ccncc2)ccn1
inactive: 1 nM -1.78% | 8.33 nM -0.14% | 100 nM -3.51% | 833.33 nM -4.39% | 10000 nM -5.36%

COc1cc2ncnc(Oc3cccc(NC(=O)Nc4cc(C(C)(C)C(F)(F)F)on4)c3)c2cc1OC
inactive: 1 nM -0.44% | 8.33 nM 0.69% | 100 nM 2.72% | 833.33 nM -0.98% | 10000 nM -6.45%

CC1(C)C(=O)N(CCN2CCC(C(=O)c3ccc(F)cc3)CC2)c2ccccc21
inactive: 1 nM -2.5% | 8.33 nM 0.34% | 100 nM -1.18% | 833.33 nM -0.38% | 10000 nM 0.46%

C[C@H]1COC2=C1C(=O)C(=O)c1c2ccc2c1CCCC2(C)C [cryptotanshinone]
inactive: 1 nM 1.45% | 8.33 nM 0.55% | 100 nM 2.85% | 833.33 nM -1.89% | 10000 nM -2.92%

Cc1ccccc1N1CCN(CCc2nnc3n2CCCC3)CC1 [dapiprazole]
inactive: 1 nM -2.9% | 8.33 nM -2.22% | 100 nM 0.65% | 833.33 nM -0.37% | 10000 nM 0.44%

Clc1ccc(COC(Cn2ccnc2)c2ccc(Cl)cc2Cl)c(Cl)c1 (stereo not given) [miconazole]
inactive: 1 nM -1.92% | 8.33 nM 0.22% | 100 nM -0.38% | 833.33 nM 0.7% | 10000 nM -4.16%

Cc1ccc2c(c1)C(=O)[C@]1(O)CCN(c3ccccc3)C1=N2 (racemic) [blebbistatin-(+/-)]
inactive: 1 nM 0.35% | 8.33 nM -0.695% | 100 nM -1.93% | 833.33 nM -1.36% | 10000 nM -2.33%

Cc1ncc(OC[C@@]2(c3cccc(F)c3)C[C@H]2C(=O)Nc2ccc(F)cn2)c(C)n1 [lemborexant]
inactive: 1 nM -1.6% | 8.33 nM -1.02% | 100 nM -1.75% | 833.33 nM -4.61% | 10000 nM -1.06%

C[N+](C)(C)CCCCCCCCCC[N+](C)(C)C [decamethonium]
inactive: 1 nM -3.35% | 8.33 nM -4.24% | 100 nM -5.16% | 833.33 nM -3.23% | 10000 nM -1.94%

CC(C)(C)NCC(O)COc1cccc2c1CCC(=O)N2 (stereo not given) [carteolol]
inactive: 1 nM 2.16% | 8.33 nM 1.11% | 100 nM 0.54% | 833.33 nM 2.62% | 10000 nM -0.66%
